Measurements reported in the antibiotic and cytotoxicity screens of Wong et al. (2023).
In all, about 39,000 compounds went through this assay and about 500 (1.3%) were called active. The entries come from a sample that favours actives as a whole.

Tested on: S. aureus RN4220
Test: growth inhibition call (relative growth <= 0.2)
Settings: 50 µM

Row | SMILES | growth inhibition call
1 | C[C@@H]1CCCCO[C@H](CN(C)S(=O)(=O)c2ccccc2)[C@H](C)CN([C@H](C)CO)C(=O)c2cc(NC(=O)Nc3ccc(C(F)(F)F)cc3)ccc2O1 | inactive
2 | C[C@H](CO)N1C[C@H](C)[C@@H](CN(C)C(=O)Nc2ccc3c(c2)OCO3)OCCCC[C@H](C)Oc2ccc(NC(=O)Nc3ccc(F)cc3)cc2C1=O | inactive
3 | Cn1c(-c2ccccc2)c[nH]c1=S | inactive
4 | O=C(Nc1cc(Cl)cc(Cl)c1O)c1c(O)c(Cl)cc(Cl)c1Cl | active
5 | COc1cc([C@@H]2c3cc4c(cc3[C@@H](O[C@@H]3O[C@@H]5CO[C@@H](C)O[C@H]5[C@H](O)[C@H]3O)[C@H]3COC(=O)[C@H]23)OCO4)cc(OC)c1O | active
6 | C[C@@H]1CN([C@H](C)CO)C(=O)c2cccc(NS(=O)(=O)c3ccccc3)c2O[C@@H]1CN(C)Cc1ccncc1 | inactive
7 | C[C@H](CO)N1C[C@H](C)[C@H](CN(C)C(=O)Nc2ccccc2)Oc2c(NS(=O)(=O)c3cn(C)cn3)cccc2C1=O | inactive
8 | O=C(C[C@H]1CC[C@H]2[C@@H](COC[C@@H](O)CN2S(=O)(=O)c2ccc(Cl)cc2)O1)NCC1CCCCC1 | inactive
9 | Cn1cnc(S(=O)(=O)N2C[C@H](O)COC[C@H]3O[C@H](CC(=O)NC4CCC4)CC[C@@H]32)c1 | inactive
10 | C[C@@H]1CN([C@@H](C)CO)C(=O)c2cccc(NC(=O)Nc3ccc(F)cc3)c2O[C@H]1CN(C)C(=O)Nc1ccc(C(F)(F)F)cc1 | inactive
11 | Cc1cc(O)c(C=O)c(O)c1C(=O)O | inactive
12 | Cn1cc(S(=O)(=O)N2CCN(c3ccc(F)cc3)CC2)c(=O)n(C)c1=O | inactive
13 | O=C([O-])c1ccccc1-c1c2cc(I)c(=O)c(I)c-2oc2c(I)c([O-])c(I)cc12.[Na+].[Na+] | active
14 | C[C@H]1CN([C@@H](C)CO)S(=O)(=O)c2ccc(C#Cc3ccccc3)cc2O[C@H]1CN(C)C(=O)CN(C)C | active
15 | CC[C@H]1OC(=O)[C@H](C)[C@@H](O[C@H]2C[C@@](C)(OC)[C@@H](O)[C@H](C)O2)[C@H](C)[C@@H](O[C@@H]2O[C@H](C)C[C@H](N(C)C)[C@H]2O)[C@](C)(O)C[C@@H](C)CN(C)[C@H](C)[C@@H](O)[C@]1(C)O | inactive
16 | CN[C@@H]1[C@H](O[C@H]2[C@H](O[C@H]3[C@H](O)[C@@H](O)[C@H](NC(=N)N)[C@@H](O)[C@@H]3NC(=N)N)O[C@@H](C)[C@]2(O)C=O)O[C@@H](CO)[C@H](O)[C@H]1O | inactive
17 | COc1cccc2c1C(=O)c1c(O)c3c(c(O)c1C2=O)C[C@@](O)(C(=O)CO)C[C@@H]3O[C@H]1C[C@H](N)[C@H](O)[C@H](C)O1 | active
18 | C[C@H](CO)N1C[C@H](C)[C@@H](CN(C)C(=O)Nc2ccc(C(F)(F)F)cc2)Oc2c(NC(=O)C3CCCCC3)cccc2C1=O | inactive
19 | CC(C)(C)CC(C)(C)c1ccc(OCCOCC[N+](C)(C)Cc2ccccc2)cc1.[Cl-] | active
20 | COc1ccc(NC(=O)Nc2cccc3c2O[C@H](CN(C)S(=O)(=O)c2cn(C)cn2)[C@@H](C)CN([C@H](C)CO)C3=O)cc1 | inactive
21 | C[C@@H]1CCCCO[C@@H](CN(C)CC2CC2)[C@@H](C)CN([C@H](C)CO)C(=O)c2cc(NC(=O)Nc3ccc(C(F)(F)F)cc3)ccc2O1 | inactive
22 | C[C@H](CO)N1C[C@H](C)[C@@H](CN(C)S(C)(=O)=O)Oc2c(NC(=O)Nc3ccc(C(F)(F)F)cc3)cccc2C1=O | inactive
23 | NC(CO)C(=O)O (stereo unspecified) | inactive

Row | SMILES | growth inhibition call
24 | COc1cc(OC)cc(-c2ccc([C@H]3CC(=O)C[C@@H](c4ccccc4)C34C(=O)c3ccccc3C4=O)cc2)c1 | active
25 | CCCCC/C=C/CCC(=O)N[C@H]1[C@H](Oc2c3cc4cc2Oc2ccc(cc2Cl)[C@@H](O[C@@H]2O[C@H](CO)[C@@H](O)[C@H](O)[C@H]2NC(C)=O)[C@@H]2NC(=O)[C@H](NC(=O)[C@@H]4NC(=O)[C@H]4NC(=O)[C@@H](Cc5ccc(c(Cl)c5)O3)NC(=O)[C@H](N)c3ccc(O)c(c3)Oc3cc(O)cc4c3)c3ccc(O)c(c3)-c3c(O[C@H]4O[C@H](CO)[C@@H](O)[C@H](O)[C@@H]4O)cc(O)cc3[C@@H](C(=O)O)NC2=O)O[C@H](CO)[C@@H](O)[C@@H]1O | active
26 | COc1ccccc1[C@@H](NC(=O)C1CCN(CCOc2ccc(Cl)cc2Cl)CC1)c1ccccn1 | inactive
27 | Nc1cccc(-n2cc(CCC(=O)NO)nn2)c1 | inactive
28 | CC(=O)[C@]1(N)Cc2c(O)c3c(c(O)c2[C@@H](O[C@H]2C[C@H](O)[C@H](O)CO2)C1)C(=O)c1ccccc1C3=O | inactive
29 | C[C@H]1CCCCO[C@@H](CN(C)C(=O)Nc2ccc3c(c2)OCO3)[C@@H](C)CN([C@@H](C)CO)C(=O)c2cc(NC(=O)CCC(F)(F)F)ccc2O1 | inactive
30 | C[C@@H]1CN([C@@H](C)CO)C(=O)c2cccc(NC(=O)Nc3ccc(C(F)(F)F)cc3)c2O[C@H]1CN(C)C(=O)NC1CCCCC1 | inactive
31 | Cc1ccc(-n2cnc3cc(NCc4cccs4)ccc32)cc1 | inactive
32 | Cc1noc(C)c1S(=O)(=O)N(C)C[C@@H]1Oc2ccc(NC(=O)Cn3cnnn3)cc2CC(=O)N([C@H](C)CO)C[C@@H]1C | inactive
33 | CN(C)c1cc[n+](C(=O)N2CCOCC2)cc1 | inactive
34 | O=C(C[C@@H]1CC[C@H]2[C@@H](COC[C@H](O)CN2Cc2cc(F)ccc2F)O1)N[C@@H]1CCN(Cc2ccccc2)C1 | inactive
35 | Cc1cc2nc3ccc(N(C)C)cc3[s+]c2cc1N.[Cl-] | inactive
36 | CCCCc1oc2ccccc2c1C(=O)c1cc(I)c(OCCN(CC)CC)c(I)c1.Cl | inactive
37 | CC1CCc2c(N3CCC(O)CC3)c(F)cc3c(=O)c(C(=O)O)cn1c23 (stereo unspecified) | inactive
38 | O=C(NC1CCN(CCCCC2(C(=O)NCC(F)(F)F)c3ccccc3-c3ccccc32)CC1)c1ccccc1-c1ccc(C(F)(F)F)cc1 | active
39 | Cc1noc(C)c1NC(=O)N(C)C[C@@H]1Oc2ccc(NS(=O)(=O)c3cn(C)cn3)cc2CC(=O)N([C@H](C)CO)C[C@@H]1C | inactive
40 | CN1C(=O)c2cc(NC(=O)C3CCC3)ccc2OC[C@@H]2O[C@H](CC(=O)NCCc3ccncc3)CC[C@@H]21 | inactive
41 | O=C(NOC[C@H](O)CO)c1cc(Br)c(F)c(F)c1Nc1ccc(I)cc1F | inactive
42 | C[C@@H]1CCCCO[C@H](CN(C)S(=O)(=O)c2ccccc2)[C@@H](C)CN([C@@H](C)CO)C(=O)c2cc(NC(=O)Nc3ccccc3)ccc2O1 | inactive
43 | CCC(=O)NC[C@H](Cc1ccc(OCCc2nc(-c3ccccc3)oc2C)cc1)N/C(C)=C\C(=O)c1ccc(C(F)(F)F)cc1 | inactive
44 | COCC(=O)N1C[C@@H](C)[C@@H](OC)CN(C)C(=O)c2cc(NC(=O)Nc3cccc(F)c3)ccc2OC[C@H]1C | inactive
45 | COc1cc(/C=C/c2cc(/C=C/c3ccc(O)c(OC)c3)n(Cc3ccc4c(c3)OCO4)c(=S)n2)ccc1O | inactive
46 | C[C@@H]1CN([C@@H](C)CO)S(=O)(=O)c2ccc(C#Cc3ccncc3)cc2O[C@H]1CN(C)C(=O)C1CCOCC1 | inactive
